How the values were obtained:
Conditions in all cases: concentration: 1 μM, replicates: in singlicate; n = 1
[1] = tested on: FLT3
[2] = tested on: FLT4
[3] = tested on: FRK
[4] = tested on: FYN
[5] = tested on: GAK
[6] = tested on: T1, GCN2(Kin.Dom.2,S808G)
T1 construct: gene EIF2AK4

[7] = tested on: GRK1
[8] = tested on: T2, GRK2
T2 construct: gene ADRBK1

[9] = tested on: T3, GRK3
T3 construct: gene ADRBK2

[10] = tested on: GRK4
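Note: KINOMEscan kinase panel screen.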

SMILES | %Inh [1] | %Inh [2] | %Inh [3] | %Inh [4] | %Inh [5] | %Inh [6] | %Inh [7] | %Inh [8] | %Inh [9] | %Inh [10]
COC(=O)c1c(-c2ccccc2)c2cc(C(=O)O)ccc2c(=O)n1Cc1ccccc1 | 0% | 0% | 48% | 0% | 0% | 10% | 0% | 0% | 3% | 23%
Cl.O=C(Nc1cccc(-c2nn3ncccc3c2-c2ccnc(Nc3cccnc3)n2)c1)c1c(F)cccc1F [GSK312879] | 0% | 9% | 15% | 21% | 8% | 0% | 20% | 0% | 27% | 0%
Cc1cc(N2Cc3ccccc3C2)nc(Nc2ccc(S(=O)(=O)N3CCOCC3)cc2)n1.Cl [GSK1669917] | 0% | 3% | 11% | 0% | 0% | 0% | 0% | 0% | 0% | 0%
CCCc1ccc(S(=O)(=O)NC2CCN(c3ccnc(Nc4ccc(F)cc4)n3)C2)cc1 (centres unmarked) [GSK1379715] | 0% | 0% | 8% | 0% | 10% | 0% | 100% | 0% | 33% | 0%
COc1cccc(NC(=O)NC2CCN(c3ccnc(Nc4ccc(F)cc4)n3)C2)c1 (centres unmarked) [GSK1379721] | 3% | 0% | 0% | 25% | 3% | 0% | 0% | 0% | 18% | 0%
O=C(O)COc1ncnc2cc(-c3ccc4[nH]ncc4c3)sc12 | 2% | 2% | 100% | 100% | 4% | 0% | 3% | 20% | 23% | 0%
Cc1nnc(-c2ccc3occ(-c4ccc(S(C)=O)cc4)c3c2)[nH]1 (centres unmarked) | 33% | 18% | 1% | 0% | 24% | 0% | 20% | 0% | 40% | 11%
CCn1c(-c2cccnc2O)nc2cnccc21 [SB-736715] | 23% | 0% | 0% | 0% | 0% | 8% | 0% | 0% | 21% | 19%
Nc1ncnc2[nH]c(-c3ccccc3)nc12 [AH5015] | 0% | 0% | 13% | 39% | 44% | 27% | 0% | 0% | 49% | 0%
COc1cc2ncnc(Nc3ccc4nc(-c5ccccc5)[nH]c4c3)c2cc1OC.Cl [GW282450] | 0% | 0% | 0% | 34% | 68% | 0% | 0% | 0% | 14% | 11%
O=C(Nc1n[nH]c2cc(-c3cccc(F)c3F)ccc12)C1CC1 [SB-733894] | 0% | 0% | 0% | 0% | 6% | 0% | 44% | 0% | 0% | 0%
COc1cc(Nc2nccc(N3CCC(NC(=O)Nc4cc(C)ccc4C)C3)n2)cc(OC)c1OC (centres unmarked) [GSK1379762] | 36% | 14% | 8% | 0% | 28% | 3% | 0% | 0% | 10% | 20%
COc1cccc(-c2cc(-c3c[nH]nc3-c3ccccn3)ccn2)c1 [GW680338] | 0% | 83% | 10% | 11% | 75% | 7% | 1% | 0% | 14% | 0%
COc1cc2ncn(-c3cc(OCC4CCCO4)c(C(N)=O)s3)c2cc1OC (centres unmarked) [GSK204607] | 0% | 36% | 17% | 33% | 53% | 0% | 0% | 0% | 16% | 0%
CC(C)(C)c1ccc(C(=O)Nc2cn3cc(-c4cccnc4)ccc3n2)cc1 | 65% | 16% | 23% | 0% | 18% | 21% | 41% | 0% | 0% | 0%
COc1ccc2nc(-c3cccc(C)n3)nc(Nc3ccncc3)c2c1 [GSK204919] | 0% | 5% | 9% | 13% | 8% | 0% | 0% | 0% | 43% | 0%

SMILES | %Inh [1] | %Inh [2] | %Inh [3] | %Inh [4] | %Inh [5] | %Inh [6] | %Inh [7] | %Inh [8] | %Inh [9] | %Inh [10]
Cc1cccc(-c2nc(-c3ccc(S(C)(=O)=O)cc3)sc2-c2ccnc(NCCc3ccccc3)c2)c1 | 0% | 7% | 66% | 0% | 0% | 16% | 11% | 0% | 6% | 0%
Cc1c(Cn2ccn3c(=O)cc(N4CCOCC4)nc23)cccc1C(F)(F)F [GSK2289044] | 0% | 0% | 0% | 30% | 10% | 0% | 0% | 0% | 0% | 0%
CN(C)CCN(C)C(=O)c1cc(-c2ccncc2)c(-c2ccc(Cl)c(O)c2)o1.Cl.Cl [SB-710397] | 0% | 7% | 43% | 0% | 29% | 0% | 4% | 0% | 54% | 0%
Fc1cc(Cl)ccc1Nc1ccnc2cc(I)ccc12 [GW551191] | 0% | 3% | 20% | 25% | 82% | 5% | 0% | 0% | 32% | 4%
Cn1ccc2ncnc(Oc3ccc(NC(=O)Nc4ccccc4)cc3)c21 | 97.4% | 15% | 11% | 4% | 4% | 11% | 0% | 0% | 11% | 0%
COc1ccccc1CNC(=O)c1cc(C(=O)c2ccccc2C)c[nH]1 [GSK364507] | 0% | 5% | 0% | 42% | 15% | 9% | 0% | 0% | 37% | 0%
Cc1ccccc1-n1cnc2c(N)ncnc21 [SKF-97510] | 0% | 0% | 0% | 8% | 0% | 0% | 0% | 0% | 0% | 0%
Cc1ccc(NC(=O)Nc2cc(C(C)(C)C)nn2-c2ccccc2)cc1 [GSK1014915] | 98.6% | 15% | 22% | 4% | 11% | 9% | 9% | 0% | 92.4% | 7%
CCn1c(-c2ccccn2)nc2cnccc21 [SB-736398] | 2% | 0% | 17% | 0% | 9% | 10% | 1% | 5% | 78% | 1%
Cl.Oc1ccc(-c2nc(-c3ccccc3)[nH]c2-c2ccncc2)cc1 [SB-428218] | 0% | 0% | 37% | 23% | 36% | 8% | 57% | 0% | 75% | 0%
O=C(Nc1ccccc1)Nc1cccc(Oc2ccc3nccn3n2)c1 | 4% | 67% | 0% | 0% | 0% | 14% | 0% | 0% | 0% | 23%
COc1ccc(CNC(=O)NC2CCN(c3ccnc(Nc4cc(OC)c(OC)c(OC)c4)n3)C2)cc1 (centres unmarked) [GSK1379748] | 71% | 26% | 5% | 22% | 16% | 0% | 0% | 0% | 40% | 0%
CS(=O)(=O)c1ccc(-c2c(-c3ncn[nH]3)sc(N3CCOCC3)c2C#N)cc1 | 0% | 0% | 8% | 0% | 0% | 11% | 25% | 26% | 26% | 0%
Cc1cc(NCC(c2ccccc2)c2ccccc2)nc(NCc2ccc(C(F)(F)F)cc2)n1 [GW497681] | 0% | 0% | 0% | 0% | 0% | 0% | 0% | 0% | 22% | 0%
Fc1cccc(COc2nnc(-c3ccc4c(c3)CCO4)o2)c1 | 4% | 0% | 0% | 0% | 2% | 5% | 0% | 0% | 23% | 0%
Cc1cccc(-c2nc(C)cc(Nc3ccncc3)n2)n1 [GSK257997] | 5% | 13% | 0% | 36% | 0% | 0% | 0% | 0% | 0% | 0%

From publication PMC5540273 (PLoS ONE, 2017)
